Measurements from PubChem BioAssay AID920 (The Scripps Research Institute Molecular Screening Center, 2007).
About 700 (0.35%) of roughly 200,000 compounds were called active. This is one part of a sample in which actives are shown more often than they occur.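 The calls were made as follows: active = inhibition above a set limit, the mean inhibition across all tested compounds plus 3 SD (cut at about 34% in these data); inactive = the rest.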

Assay: blockers of IFN-gamma driven STAT1 reporter – cell-based, HTS, luciferase reporter, primary screen (AID 920);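 also: 0% = IFN-gamma with DMSO and 100% = IFN-gamma with 300 µM nifuroxazide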
Conditions: NIH 3T3 STAT1-luciferase reporter, luminescence, at 5.5 µM, stronger effect = higher value
With `COc1ccc(CC(=O)Nc2cc(S(=O)(=O)N3CCCCC3)ccc2N2CCN(C)CC2)cc1` the inhibition was 1.82% (inactive). With `CCC1CCCCN1CCCNC(=O)c1cc2c(Cl)nc3ccccc3c2s1` (stereo not drawn) the inhibition was -24.2% (inactive). In the case of `CC1=C(C)CC(C(=O)NC(C)CCc2ccccc2)C(C(=O)O)C1` (stereo not drawn), the inhibition is reported as -0.81% (inactive). With `NS(=O)(=O)c1cccc(NC(=O)CSc2nc3ccccc3n2-c2ccccc2)c1` the inhibition was 55.1% (active). For `NC(N)=NCCCc1cn(CC(=O)N2CCNCC2)nn1`, the inhibition was 3.04% (inactive). In the case of `COC(=O)C1=C(C)N(C(C)c2ccccc2)C(=O)/C1=C\c1ccco1` (stereo not drawn), the inhibition is reported as 6.65% (inactive). For `CCCOC1CCCN(Cc2cn(C)nc2-c2ccccc2F)C1` (stereo not drawn), the inhibition was -4.18% (inactive). In the case of `CCOc1cc(C)c(Cl)cc1S(=O)(=O)n1nnc2ccccc21`, the inhibition is reported as 42.2% (active). With `Cc1noc(C)c1/C=N/Nc1ccc2ccccc2n1` the inhibition was -64.7% (inactive). With `COc1ccc(CCNC(=O)COC(=O)/C=C/c2cccs2)cc1OC` the inhibition was 9.78% (inactive). For `C#CCOCCOCCOCCNc1nc(N2CCN(C(=O)[C@H](C(C)C)n3cc(CCO)nn3)CC2)nc(N2CCN(C(=O)[C@H]([C@@H](C)CC)n3cc(CCCN=C(N)N)nn3)CC2)n1`, the inhibition was -0.51% (inactive). With `Cc1ccc2[nH]cc(CCCN3C(=O)c4ccccc4C3=O)c2c1` the inhibition was 0.21% (inactive). For `Cn1c(N)c(C(=O)COC(=O)/C=C/c2ccc(OC(F)F)cc2)c(=O)n(C)c1=O`, the inhibition was 5.58% (inactive). With `Cc1cc(C(=O)Cn2cnc3cc([N+](=O)[O-])ccc3c2=O)c(C)n1CC1CCCO1` (stereo not drawn) the inhibition was -2.94% (inactive). In the case of `COc1cc2c(cc1O)[C@H](Cc1ccc(Oc3cc(C[C@@H]4NCCc5cc(OC)c(O)cc54)ccc3O)cc1)NCC2`, the inhibition is reported as 5.62% (inactive). With `O=C(CN1CCN(c2ccccn2)CC1)N1CCc2ccccc21` the inhibition was -3.17% (inactive). With `CN(C)CCNC(CC(=O)Nc1ccc(Cl)c(Cl)c1)C(=O)O` (stereo not drawn) the inhibition was 0.9% (inactive). With `Cc1ccc(C)c(-n2nnnc2SCC(=O)c2c(N)n(C)c(=O)n(C)c2=O)c1` the inhibition was -0.37% (inactive). In the case of `O=C(O)c1ccc(N/N=C/c2cn(-c3ccccc3)nc2-c2cccs2)cc1`, the inhibition is reported as -5.55% (inactive). For `CCOc1ccc(OCc2cccc(C(=O)N(CC)CC)c2)cc1`, the inhibition was 61% (active). In the case of `O=C(O)CCC(=O)Nc1nc2ccc([N+](=O)[O-])cc2s1`, the inhibition is reported as -0.97% (inactive). With `Cc1cccc(NC(=O)c2ccc3ccccc3n2)n1` the inhibition was -31.6% (inactive). In the case of `CCc1ccc2c(c1)C(c1ccc([N+](=O)[O-])cc1)=NNC(c1ccccc1)=N2`, the inhibition is reported as 5.38% (inactive). In the case of `CC(C)Cn1c(N)c(C(=O)NCc2cccs2)c2nc3ccccc3nc21`, the inhibition is reported as -2.91% (inactive). For `O=C(NC(Nc1nc2ccc([N+](=O)[O-])cc2s1)(C(F)(F)F)C(F)(F)F)c1ccccc1`, the inhibition was 60.6% (active). With `O=C(Nc1cccc([N+](=O)[O-])c1)Nc1ccc(Cl)cn1` the inhibition was -18.6% (inactive). For `CCOC(=O)C1(Cc2ccc(Cl)cc2)CCN(C(=O)C2=NNC(=O)CC2)CC1`, the inhibition was 2.27% (inactive). For `O=C(Nc1ccc2c(c1)OCCO2)c1cnccn1`, the inhibition was -23.3% (inactive). In the case of `O=C(Nc1nc2ccc([N+](=O)[O-])cc2s1)c1ccc(S(=O)(=O)N2CCCc3ccccc32)cc1`, the inhibition is reported as 12.3% (inactive). In the case of `O=C1c2ccccc2NC(c2ccccn2)N1NS(=O)(=O)c1ccccc1` (stereo not drawn), the inhibition is reported as -5.92% (inactive). In the case of `Clc1cccc(-c2nc(NCC3CCCO3)c3ccccc3n2)c1` (stereo not drawn), the inhibition is reported as -0.29% (inactive). With `Cc1nn(C)c(C)c1CN(C(=O)CCc1nnc(Cc2c[nH]c3ccccc23)o1)C(C)C` the inhibition was -1.77% (inactive). In the case of `COc1ccc(C2CC(c3cccs3)=NN2C(=O)CSc2nncs2)cc1OC` (stereo not drawn), the inhibition is reported as 17% (inactive). For `COc1ccc2nc(Nc3nc4cc5c(cc4s3)OCCO5)sc2c1`, the inhibition was -15.9% (inactive). In the case of `CCOC(=O)C(=CNc1cccc(C)n1)C(=O)OCC`, the inhibition is reported as 43.5% (active). In the case of `OCCC1CN(Cc2cccc(O)c2)CCN1CCc1ccccc1` (stereo not drawn), the inhibition is reported as 8.18% (inactive). For `Brc1ccc2nc(N3CCCC3)sc2c1`, the inhibition was -39.3% (inactive). For `CCN(CC)S(=O)(=O)c1ccc(NC(=O)c2cccnc2Cl)c(NC(=O)c2cccnc2Cl)c1`, the inhibition was 10.8% (inactive). With `CCC(C)NC(=O)c1c(N)n(/N=C/c2cccs2)c2nc3ccccc3nc12` (stereo not drawn) the inhibition was 39.4% (active). For `CCN(CC)C(=O)CN(c1cccc([N+](=O)[O-])c1)S(=O)(=O)c1ccccc1`, the inhibition was 3.4% (inactive). In the case of `CN1c2ccccc2-c2nc3ccccc3n2C1c1ccco1` (stereo not drawn), the inhibition is reported as -3.93% (inactive). In the case of `CCNC(=S)NNC(=O)c1ccc2ncccc2c1`, the inhibition is reported as -9.62% (inactive). For `CCNC(=O)COc1cc(C)c(Br)c(C)c1`, the inhibition was -0.94% (inactive). With `Cc1ccc(C(C)(C)C)c(OCCCCN2CCCC2)c1` the inhibition was 9.92% (inactive). In the case of `CCN(/N=C/c1ccccc1)c1cc(=O)n(C)c(=O)[nH]1`, the inhibition is reported as 1.47% (inactive). With `Cc1nc(CN2CCN(C(=O)CCc3nnc(Cc4c[nH]c5ccccc45)o3)CC2)cs1` the inhibition was 0.65% (inactive). In the case of `CCCN1C(=O)C(Cc2nc3ccccc3c(=O)n2-c2ccccc2)c2cc(C)ccc21` (stereo not drawn), the inhibition is reported as 6.11% (inactive). With `O=C(CC(=O)Nc1ccc(Cl)c(Cl)c1)N/N=C/c1ccc(O)cc1` the inhibition was 6.41% (inactive). With `COc1ccc(N2C(=O)CC(SC(C)C)C2=O)cc1` (stereo not drawn) the inhibition was 2.11% (inactive). In the case of `O=C(CSc1nc2ccc([N+](=O)[O-])cc2[nH]1)c1ccc(Cl)cc1`, the inhibition is reported as -9.84% (inactive). For `CCc1cc2c(N3CCN(c4nnc(CC)s4)CC3)ncnc2s1`, the inhibition was 51.2% (active). With `CCOC(=O)C1(CCOc2ccccc2)CCN(C(=O)c2cncs2)CC1` the inhibition was -0.02% (inactive). With `O=C(Nc1ccccc1N1CCN(C(=O)c2ccccc2)CC1)c1ccc2c(c1)OCO2` the inhibition was 2.21% (inactive). For `COc1cc(/C=N/NC(=O)c2ccccc2)ccc1OS(=O)(=O)c1ccccc1`, the inhibition was -17.2% (inactive). In the case of `O=C(COc1ccccc1)Nc1ccc(N2CCN(C(=O)c3cccs3)CC2)cc1`, the inhibition is reported as -5.48% (inactive). For `C[C@@H]1C[C@@H]2O[C@H]2/C=C\C=C\C(=O)Cc2c(Cl)c(O)cc(O)c2C(=O)O1`, the inhibition was 41.3% (active). With `O=C(C1CCN(C2CCN(Cc3ccc4cc(F)ccc4n3)CC2)CC1)N1CCCC1` the inhibition was 2.2% (inactive). In the case of `COc1cc(SC)ccc1C(=O)Nc1nc(C)cs1`, the inhibition is reported as 93.3% (active). For `CCc1nnc(NC(=O)CCCSc2nc3ccccc3[nH]2)s1`, the inhibition was 20.4% (inactive). In the case of `S=C(Nc1ccc2c(c1)OCO2)N1CCCC1`, the inhibition is reported as -9.5% (inactive). With `COc1ccc(C(=O)Nc2ccccc2C(=O)N/N=C/c2ccc(O)c(OC)c2)cc1` the inhibition was 99.9% (active). For `CCCCOC(=O)CCCc1ccc([N+](=O)[O-])cc1[N+](=O)[O-]`, the inhibition was 6.62% (inactive). For `Cc1ccsc1C(=O)OCC(=O)c1cc(C)n(CC2CCCO2)c1C` (stereo not drawn), the inhibition was 77.5% (active).
